HEK293 tox: HEK 293 cell cytotoxicity. HEK 293 viability, ATP luminescence (CellTiter-Glo), 48-72 h. Potency, µM (doses to about 115 µM), most hits filed as inhibitors. 94,000 tested, 6.6% active. AID 1345083; note: nearly all actives have a fitted effect of over 60% in size
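HEK 293 cells at 250 cells/well were exposed to compounds by pintool transfer for 48 or 72 hr at 37 degree Celsius, 5% CO2. Viability was read as ATP-coupled luminescence with CellTiter-Glo after 10 min at room temperature.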
HEK293 viab: cell viability loss counter-screen | HEK-293-SNCA-luc viability, GF-AFC fluorescence, 24 h | Potency, µM (series often up to 57.1 µM), usual class: cytotoxic | 150,000 tested, 0.12% active | AID 1671193; note: nearly all actives have a fitted effect of over 30% in size
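HEK-293-SNCA-luc cells (1500/well) plated 24 h, then exposed 24 h to a dilution series; GF-AFC added 30 min at 37C, fluorescence 405/540 nm; normalised to medium-only and DMSO wells, Hill fit.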
hNpr1 antagonist: blocks ANP-stimulated signaling of human Npr1 receptor; P16066; HEK293 hNpr1 GloSensor cGMP, ANP-stimulated luminescence; Potency, µM (highest dose often 46.3 µM), usual class: inhibitors; 76,000 tested, 1.6% active; AID 1347048; calls by dose curve; note: nearly all actives have a fitted effect of over 60% in size
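HEK293 cells stably expressing human Npr1 and cGMP GloSensor pGS-40F, loaded 2 h with 2% GloSensor reagent, given compound 30 min at room temperature. Luminescence read before and 20 min after 0.1 nM hNppA.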
FLuc inh: blocks purified firefly luciferase enzyme activity; P08659; purified P. pyralis luciferase, luminescence, biochemical; Potency, µM (doses to about 115 µM), usual class: inhibitors; 76,000 tested, 2.5% active; AID 1347043; note: nearly all actives have a fitted effect of over 65% in size
Target sequence (P08659 whole entry, looked up): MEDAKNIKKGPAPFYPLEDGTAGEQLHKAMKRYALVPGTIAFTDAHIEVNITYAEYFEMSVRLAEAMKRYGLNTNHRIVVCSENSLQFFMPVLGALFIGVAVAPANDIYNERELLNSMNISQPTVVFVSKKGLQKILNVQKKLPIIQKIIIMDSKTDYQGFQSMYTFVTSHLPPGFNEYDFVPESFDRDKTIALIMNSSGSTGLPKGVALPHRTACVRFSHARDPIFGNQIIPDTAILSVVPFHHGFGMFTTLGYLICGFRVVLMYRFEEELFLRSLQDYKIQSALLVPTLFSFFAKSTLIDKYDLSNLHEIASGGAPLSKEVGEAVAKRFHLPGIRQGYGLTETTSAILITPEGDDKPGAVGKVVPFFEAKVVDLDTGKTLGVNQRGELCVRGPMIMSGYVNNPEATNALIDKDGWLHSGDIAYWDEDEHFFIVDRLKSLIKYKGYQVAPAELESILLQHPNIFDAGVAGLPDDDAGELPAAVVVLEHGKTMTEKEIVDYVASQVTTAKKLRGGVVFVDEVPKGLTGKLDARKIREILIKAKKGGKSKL
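Biochemical qHTS: compound (6-point titration) added to 10uM D-luciferin plus 10uM ATP in Tris acetate pH 7.5 buffer with Mg, Tween-20 and BSA, then purified enzyme at 10nM; light output imaged.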
3T3 cytotox: NIH 3T3 cell cytotoxicity; Potency, µM (doses to about 96.7 µM), actives largely listed as inhibitors; 94,000 tested, 4.3% active; NIH 3T3 viability, CellTiter-Glo ATP luminescence, 48-72 h; note: nearly all actives have a fitted effect of over 55% in size
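Cytotoxicity is measured as loss of cellular ATP: NIH 3T3 cells (400/well) are exposed to compound for 48 or 72 hr at 37 °C, then CellTiter-Glo luminescence is imaged after 10 min at room temperature.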
SNCA expr inh: SNCA gene expression inhibition; HEK-293 SNCA-luciferase knock-in, luminescence, 24 h; Potency, µM (highest dose often 57.2 µM), most hits filed as inhibitors; 140,000 tested, 0.17% active; note: nearly all actives have a fitted effect of over 45% in size
A number is an active result; i = inactive; ? = inconclusive; nt = no result shown; ! = a repeat was not active; [ ] = dose if it differs, or a comment. This is a sample that favours compounds with a hit; in the whole collection about 7.4% have one here. Unless noted, calls come from the whole dose curve; as a rule, active = well fitted curve in the direction sought with a large enough effect; inconclusive = small, poorly fitted or top-dose-only effect, or another doubt; inactive = no such curve, though single readings can be large; an effect the other way counts as inactive or inconclusive.

SMILES	HEK293 tox	HEK293 viab	hNpr1 antagonist	FLuc inh	3T3 cytotox	SNCA expr inh
O=C(COc1ccccc1)Nc1ccc2n(c1=O)C[C@H]1C[C@@H]2CN(C(=O)c2cccnc2)C1	i	i	i	i	i	?
COc1cccc(-c2cc3c(=O)n(CCNC(=O)COc4ccccc4)ccn3n2)c1	i	i	i	25.1µM	i	i
O=C(CNC(=O)c1cccc(-c2ccsc2)c1)NC1CCC1	?	i[12.5 µM]	nt	nt	i	i
CNC(=O)CCn1ncc2cc(OCc3ccccc3-c3cccc(CO)c3)ccc21	79.4µM	i	?	15.8µM	?	?
O=C(NCc1cccc(Cl)c1)c1noc(-c2ccc3c(c2)OCO3)n1	39.8µM	i	i	?	?	i
Cc1ccc(CNC(=O)CN2C(=O)C(c3ccccc3)=NC23CCCCC3)cc1	?	i[12.5 µM]	i	i	?	i
CCc1cc(C(=O)N2CCC3(CCC(=O)N(CCc4cnc[nH]4)C3)CC2)cs1	i	i	i	i	i	i
O=c1n(-c2ccc([N+](=O)[O-])cc2)nc2n1CCN(Cc1ccc(C(F)(F)F)cc1)C2	35.5µM	i	14.1µM	i	?	i
O=C(Cc1c[nH]c2ccccc12)N1CCCN(c2cc(-c3ccc(Cl)cc3)[nH]n2)CC1	45µM	?	?	i	35µM	?
Cc1cc(CN2CCOc3c(O)cc(-c4ccccc4C)cc3C2)on1	?	i	i	i	?	i
Fc1ccc(-n2cc(CCCCN3CCC4(CC3)OCc3ccccc34)c3ccccc32)cc1	nt	19µM	nt	nt	nt	nt
CC1=C[C@@H](CNS(=O)(=O)c2cccc(F)c2)[C@H](C(C)C)C[C@H]1CC(=O)O	i	i	i	i	45µM	i
CC(=O)N[C@H]1CO[C@H]2[C@@H]1OC[C@@H]2Nc1nccc(C2CCCC2)n1	?	i	i	i	i	i
CC(C)c1noc(-c2ccn3c(CNC(=O)c4ccc(N(C)C)cc4)nnc3c2)n1	i	?	i	i	i	i
Cc1nc(-c2ccc(F)cc2)n(CC(=O)Nc2ccccc2)c(=O)c1CCO	45µM	i	i	i	i	i
Cc1cccc(-c2cccc(CN3CCC(NC(=O)c4cccc(Cl)c4)CC3)c2)c1	28.2µM	?	nt	nt	20µM	?
COc1ccc(-c2cnc([C@@H]3COCCN3Cc3ccc(C)cc3)[nH]2)cc1	?	i	i	i	?	i
Cc1ccc(CNC(=O)C2CCCCC(=O)N2Cc2ccccc2)cc1 (stereo not given)	?	i	nt	nt	?	i
CC1=C(CO)CC(C(C)C2CCC3C4CC=C5CC(OC6OC(COC7OC(CO)C(O)C(O)C7O)C(O)C(O)C6O)CC(O)C5(C)C4CCC23C)OC1=O (stereo not given)	nt	i	nt	nt	nt	nt
COc1ccc(Nc2ccnc(N3CCN(C(=O)c4cccc(OC)c4)CC3)n2)cc1	16µM	i	nt	nt	25µM	i
Cc1ccc(-c2ccccc2CN2CCN(C(=O)c3ccc(Cl)nc3)CC2)cc1Cl	?	i[12.5 µM]	nt	nt	35µM	i
COc1ccc(-c2[nH]nc3ncc(C(=O)N4CCN(Cc5ccccc5)CC4)nc23)c(C)c1	?	?	i	i	?	i
CN(C)c1ccc(NC(=O)CCn2ccn3nc4c(c3c2=O)CCCC4)cc1	?	i	i	40µM	i	i
COc1ccc(F)cc1-c1ccc(CN2CCC(NC(=O)Nc3ccccc3)C2)cc1 (stereo not given)	20µM	nt	nt	nt	13µM	nt
c1ccc(-c2cnc([C@@H]3COCCN3Cc3ccncc3)[nH]2)cc1	i	i	i	i	i	i
SMILES	HEK293 tox	HEK293 viab	hNpr1 antagonist	FLuc inh	3T3 cytotox	SNCA expr inh
COc1cccc(-c2ccc(CN3CCCC(NC(=O)c4ccc(Cl)cc4)C3)cc2)c1 (stereo not given)	?	i	nt	nt	?	i
O[C@@H]1C[C@@H](c2nc(-c3ccccc3)no2)N(Cc2cccc(OC(F)(F)F)c2)C1	?	i	i	71µM	?	i
CNC(=O)c1cccc(-c2cnc(Nc3ccncc3)c3c2CCO3)c1	?	i	i	i	?	i
COCc1ncc(C)n1CCNC(=O)c1cc(-c2cccc(Cl)c2)n[nH]1	i	i	i	i	i	i
O=C(NC1CCN(Cc2ccc(-c3ccsc3)cc2)C1)c1ccccc1Cl (stereo not given)	44.7µM	i	nt	nt	?	?
O=C(Cc1c[nH]c2ncc(-c3cccnc3)cc12)NC1CCOCC1	i	i	i	i	?	i
Cc1cc(=O)c(C(=O)N2CCCn3nc(CO)cc3C2)cn1C	?	i	i	i	i	i
COc1ccccc1-c1cc(C(=O)Nc2ccc(Cl)cc2)c2cnn(C)c2n1	22.4µM	nt	nt	nt	?	nt
CNC(=O)c1cccc(-c2cnc(Nc3ccc(F)c(Cl)c3)c3c2CCO3)c1	28.2µM	?	i	10µM	?	i
O=C(Cc1ccc(F)cc1)N1CCC2(CC1)CN(Cc1ccccc1)CC2CO (stereo not given)	44.7µM	i	i	i	?	?
COc1ccc(-c2noc(CNC(=O)c3ccc(OC)cc3OC)n2)cc1	nt	?	nt	nt	nt	i
CC(C)(C)NC(=O)Nc1cccc(Nc2ncc(F)c(NC(C)(C)CO)n2)c1	nt	i	nt	nt	nt	i
CN(C(=O)c1ccc2nc(-c3ccc(F)cc3)cn2c1)C1CCOCC1	?	i	i	31.6µM	i	i
COc1cccc(C(=O)Nc2ccc3c(c2)CN(Cc2cccc(OC)c2OC)C(=O)CO3)c1	44.7µM	i	i	?	i	i
COc1ncccc1-c1nc2cc(C(=O)NCc3ccc(F)cc3)ccc2o1	?	i	nt	nt	?	i
COc1cc(CNC(=O)c2cnc3c(c2)N(C(=O)Cc2ccc(C(C)C)cc2)CCC3)cc(OC)c1	?	i	i	i	?	?
Fc1ccc2c(c1)nc1n2[C@@H](CNCc2ccccn2)COC1	?	i	i	i	?	i
O=C(C1CCCC1)N1CCCCC12Cc1ccccc1NC2=O (stereo not given)	i	i	i	i	i	i
COCc1ccc(C(=O)N2CCNCC(C(=O)O)C2)cc1 (stereo not given)	i	i	i	i	i	?
CN(CCCN1CCCCCC1)c1nc(-c2ccncc2)nc2c1cnn2C	?	?	i	i	31.6µM	?
COc1cccc2sc(NC(=O)c3ccc4c(c3)OCCN(C3CCC3)C4)nc12	32µM	?	?	?	?	?
CCCc1noc(-c2cccn3c(CNC(=O)c4ccc(C(C)(C)C)cc4)nnc23)n1	?	i	i	i	40µM	i
